A word on the inhibition: it is the drop in the measured response relative to a control, in per cent.

Assay [1] concerns the target Tyrosine-protein kinase Fyn (Homo sapiens) (UniProt P06241). The note with it: at 1 µM.
The target of assay [2] is Tyrosine-protein kinase HCK (Homo sapiens) (UniProt P08631). Conditions: at 0.1 µM.
Assay [3] shares this target. Conditions: at 1 µM.
In assay [4] the target is Insulin-like growth factor 1 receptor (Homo sapiens) (UniProt P08069). The note with it: at 0.1 µM.
Insulin-like growth factor 1 receptor (Homo sapiens), sequence (P08069 31-736 limits assumed): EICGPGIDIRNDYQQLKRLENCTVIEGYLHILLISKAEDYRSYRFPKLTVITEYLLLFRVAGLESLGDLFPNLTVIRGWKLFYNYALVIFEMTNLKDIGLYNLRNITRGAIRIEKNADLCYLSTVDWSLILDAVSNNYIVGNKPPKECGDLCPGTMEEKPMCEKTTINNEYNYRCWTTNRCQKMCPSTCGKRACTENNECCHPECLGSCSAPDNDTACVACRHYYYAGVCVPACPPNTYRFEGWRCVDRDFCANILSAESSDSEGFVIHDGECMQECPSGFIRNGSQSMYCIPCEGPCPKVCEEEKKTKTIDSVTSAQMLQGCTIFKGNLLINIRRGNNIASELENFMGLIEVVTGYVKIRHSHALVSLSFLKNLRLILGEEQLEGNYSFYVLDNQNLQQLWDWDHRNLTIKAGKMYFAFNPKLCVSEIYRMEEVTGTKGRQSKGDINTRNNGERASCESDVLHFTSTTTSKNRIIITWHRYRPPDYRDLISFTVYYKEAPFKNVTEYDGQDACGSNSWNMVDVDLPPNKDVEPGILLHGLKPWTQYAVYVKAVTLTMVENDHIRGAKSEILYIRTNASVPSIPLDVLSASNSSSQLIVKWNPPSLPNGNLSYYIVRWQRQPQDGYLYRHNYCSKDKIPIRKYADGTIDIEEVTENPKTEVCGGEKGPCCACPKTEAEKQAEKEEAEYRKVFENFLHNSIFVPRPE
Insulin-like growth factor 1 receptor (Homo sapiens), sequence (P08069 741-1367 limits assumed): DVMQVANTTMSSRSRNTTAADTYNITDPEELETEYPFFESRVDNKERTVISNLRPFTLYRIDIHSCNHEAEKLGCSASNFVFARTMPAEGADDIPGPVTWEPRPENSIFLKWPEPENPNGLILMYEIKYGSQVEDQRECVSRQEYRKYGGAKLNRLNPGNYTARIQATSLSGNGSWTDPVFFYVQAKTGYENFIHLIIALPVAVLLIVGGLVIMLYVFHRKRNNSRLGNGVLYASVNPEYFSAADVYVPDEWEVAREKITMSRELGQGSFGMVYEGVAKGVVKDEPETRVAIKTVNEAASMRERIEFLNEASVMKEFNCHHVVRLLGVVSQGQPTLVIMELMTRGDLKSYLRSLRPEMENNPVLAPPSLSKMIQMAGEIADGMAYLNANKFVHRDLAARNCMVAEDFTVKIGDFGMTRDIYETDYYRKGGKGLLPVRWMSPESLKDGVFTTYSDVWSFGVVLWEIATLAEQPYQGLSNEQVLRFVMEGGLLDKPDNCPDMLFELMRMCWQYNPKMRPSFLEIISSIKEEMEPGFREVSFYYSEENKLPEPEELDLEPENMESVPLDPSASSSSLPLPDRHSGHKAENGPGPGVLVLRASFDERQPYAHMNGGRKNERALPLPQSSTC
Assay [5] shares this target. The note with it: at 1 µM.
The target of assay [6] is Insulin receptor (Homo sapiens) (UniProt P06213). The note with it: at 0.1 µM.
For assay [7] the target is unchanged. Conditions: at 1 µM.
Assay [8] concerns the target Insulin receptor-related protein (Homo sapiens) (UniProt P14616). The note with it: at 0.1 µM.
The target is the same in assay [9]. Conditions: at 1 µM.
Assay [10] has as its target T1, Tyrosine-protein kinase ITK/TSK (Homo sapiens) (UniProt Q08881).
T1 sequence (whole entry): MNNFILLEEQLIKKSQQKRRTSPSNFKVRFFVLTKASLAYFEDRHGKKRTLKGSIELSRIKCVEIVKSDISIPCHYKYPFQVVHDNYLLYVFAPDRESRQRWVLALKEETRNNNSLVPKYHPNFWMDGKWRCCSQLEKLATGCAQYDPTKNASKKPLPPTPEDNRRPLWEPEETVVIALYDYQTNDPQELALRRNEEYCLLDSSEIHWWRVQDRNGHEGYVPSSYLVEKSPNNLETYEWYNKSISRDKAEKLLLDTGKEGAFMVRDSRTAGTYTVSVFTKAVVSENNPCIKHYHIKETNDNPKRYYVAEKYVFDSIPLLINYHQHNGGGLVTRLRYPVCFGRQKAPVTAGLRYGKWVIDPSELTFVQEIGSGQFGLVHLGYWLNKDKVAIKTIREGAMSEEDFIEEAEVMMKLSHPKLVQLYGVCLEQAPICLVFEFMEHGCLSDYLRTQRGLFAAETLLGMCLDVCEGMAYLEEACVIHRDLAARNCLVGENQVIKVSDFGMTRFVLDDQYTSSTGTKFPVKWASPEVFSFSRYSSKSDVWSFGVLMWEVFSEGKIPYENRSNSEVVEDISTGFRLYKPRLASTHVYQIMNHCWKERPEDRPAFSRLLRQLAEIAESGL
Conditions: at 0.1 µM.

In assay [11] the target is T1, Tyrosine-protein kinase ITK/TSK (Homo sapiens). Conditions: at 1 µM.
The target of assay [12] is Tyrosine-protein kinase JAK1 (Homo sapiens) (UniProt P23458). The note with it: at 0.1 µM.
Assay [13] has the same target. Conditions: at 1 µM.
Assay [14] deals with Tyrosine-protein kinase JAK2 (Homo sapiens) (UniProt O60674). The note with it: at 0.1 µM.
Assay [15] has the same target. The note with it: at 1 µM.
In assay [16] the target is T2, Tyrosine-protein kinase JAK3 (Homo sapiens) (UniProt P52333).
T2 sequence (whole entry): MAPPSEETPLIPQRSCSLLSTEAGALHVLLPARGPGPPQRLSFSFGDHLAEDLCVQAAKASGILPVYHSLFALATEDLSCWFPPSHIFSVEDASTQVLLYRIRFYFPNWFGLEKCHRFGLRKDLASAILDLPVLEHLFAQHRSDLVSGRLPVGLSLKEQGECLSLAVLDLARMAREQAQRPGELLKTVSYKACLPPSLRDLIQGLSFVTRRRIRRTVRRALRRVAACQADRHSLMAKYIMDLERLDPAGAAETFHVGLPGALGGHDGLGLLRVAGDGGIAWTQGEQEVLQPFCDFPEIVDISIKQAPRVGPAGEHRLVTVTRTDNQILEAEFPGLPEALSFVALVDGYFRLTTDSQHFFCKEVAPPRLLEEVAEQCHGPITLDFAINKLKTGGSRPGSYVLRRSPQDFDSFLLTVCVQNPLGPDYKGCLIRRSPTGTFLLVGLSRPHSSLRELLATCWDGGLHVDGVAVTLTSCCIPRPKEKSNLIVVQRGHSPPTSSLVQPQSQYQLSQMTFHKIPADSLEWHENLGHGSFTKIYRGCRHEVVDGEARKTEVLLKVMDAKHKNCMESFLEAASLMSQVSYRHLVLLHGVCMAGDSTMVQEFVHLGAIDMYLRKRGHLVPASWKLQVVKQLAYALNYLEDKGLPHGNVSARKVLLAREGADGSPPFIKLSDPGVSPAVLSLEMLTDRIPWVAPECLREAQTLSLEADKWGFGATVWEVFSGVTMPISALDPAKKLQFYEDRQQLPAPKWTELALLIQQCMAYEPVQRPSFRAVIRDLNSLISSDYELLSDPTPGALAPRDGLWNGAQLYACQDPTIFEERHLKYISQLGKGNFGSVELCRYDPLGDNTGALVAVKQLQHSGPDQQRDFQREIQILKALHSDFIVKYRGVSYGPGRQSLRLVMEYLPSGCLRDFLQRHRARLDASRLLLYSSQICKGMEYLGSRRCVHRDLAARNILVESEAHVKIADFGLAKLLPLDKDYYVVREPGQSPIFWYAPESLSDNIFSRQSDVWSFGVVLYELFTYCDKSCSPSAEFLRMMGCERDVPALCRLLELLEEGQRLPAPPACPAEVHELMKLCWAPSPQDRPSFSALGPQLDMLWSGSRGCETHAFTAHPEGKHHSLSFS
The note with it: at 0.1 µM.

Assay [17] deals with T2, Tyrosine-protein kinase JAK3 (Homo sapiens). The note with it: at 1 µM.
The target in assay [18] is Vascular endothelial growth factor receptor 2 (Homo sapiens) (UniProt P35968). The note with it: at 0.1 µM.
Vascular endothelial growth factor receptor 2 (Homo sapiens), sequence (P35968 whole entry): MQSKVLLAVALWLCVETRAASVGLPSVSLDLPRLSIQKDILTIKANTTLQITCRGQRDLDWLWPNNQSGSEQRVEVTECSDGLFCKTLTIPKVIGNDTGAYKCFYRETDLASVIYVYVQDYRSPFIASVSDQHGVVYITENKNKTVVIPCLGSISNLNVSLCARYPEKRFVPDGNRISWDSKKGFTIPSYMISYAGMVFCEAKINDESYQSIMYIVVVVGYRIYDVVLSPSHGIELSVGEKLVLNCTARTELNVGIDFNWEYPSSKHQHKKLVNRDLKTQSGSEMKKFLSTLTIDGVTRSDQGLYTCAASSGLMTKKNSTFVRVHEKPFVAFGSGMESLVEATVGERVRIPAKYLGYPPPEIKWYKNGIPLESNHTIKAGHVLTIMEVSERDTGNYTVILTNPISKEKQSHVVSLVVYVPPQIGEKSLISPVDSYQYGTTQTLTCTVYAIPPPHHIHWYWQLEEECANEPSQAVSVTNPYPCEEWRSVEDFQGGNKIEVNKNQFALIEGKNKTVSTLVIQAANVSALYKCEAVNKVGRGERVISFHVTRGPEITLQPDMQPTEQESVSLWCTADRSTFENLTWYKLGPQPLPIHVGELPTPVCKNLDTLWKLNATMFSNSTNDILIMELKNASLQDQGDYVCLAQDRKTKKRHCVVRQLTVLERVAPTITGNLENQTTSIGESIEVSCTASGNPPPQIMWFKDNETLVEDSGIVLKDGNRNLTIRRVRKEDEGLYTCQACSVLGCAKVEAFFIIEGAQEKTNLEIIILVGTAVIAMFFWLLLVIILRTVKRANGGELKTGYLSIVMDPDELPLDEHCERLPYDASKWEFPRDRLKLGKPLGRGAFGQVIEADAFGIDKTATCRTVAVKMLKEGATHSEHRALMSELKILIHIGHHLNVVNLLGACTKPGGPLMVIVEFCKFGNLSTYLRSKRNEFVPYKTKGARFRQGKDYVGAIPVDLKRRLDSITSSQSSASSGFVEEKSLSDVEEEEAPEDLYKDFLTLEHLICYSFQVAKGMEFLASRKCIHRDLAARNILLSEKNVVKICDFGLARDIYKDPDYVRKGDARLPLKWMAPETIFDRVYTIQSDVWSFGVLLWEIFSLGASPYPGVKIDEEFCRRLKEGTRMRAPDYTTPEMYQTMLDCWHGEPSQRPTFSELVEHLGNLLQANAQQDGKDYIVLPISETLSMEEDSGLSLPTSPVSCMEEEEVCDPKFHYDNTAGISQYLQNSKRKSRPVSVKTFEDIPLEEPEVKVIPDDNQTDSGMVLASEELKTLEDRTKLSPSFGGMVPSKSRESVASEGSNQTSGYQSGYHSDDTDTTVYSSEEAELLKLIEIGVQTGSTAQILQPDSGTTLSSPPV
For assay [19] the target is unchanged. The note with it: at 1 µM.
For assay [20], the target named is Mast/stem cell growth factor receptor Kit (Homo sapiens) (UniProt P10721). The note with it: at 0.1 µM.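 Note: values are mean inhibition of KIT, from the GSK PKIS dataset.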

Tyrosine-protein kinase HCK (Homo sapiens), sequence (P08631 2-526 limits assumed): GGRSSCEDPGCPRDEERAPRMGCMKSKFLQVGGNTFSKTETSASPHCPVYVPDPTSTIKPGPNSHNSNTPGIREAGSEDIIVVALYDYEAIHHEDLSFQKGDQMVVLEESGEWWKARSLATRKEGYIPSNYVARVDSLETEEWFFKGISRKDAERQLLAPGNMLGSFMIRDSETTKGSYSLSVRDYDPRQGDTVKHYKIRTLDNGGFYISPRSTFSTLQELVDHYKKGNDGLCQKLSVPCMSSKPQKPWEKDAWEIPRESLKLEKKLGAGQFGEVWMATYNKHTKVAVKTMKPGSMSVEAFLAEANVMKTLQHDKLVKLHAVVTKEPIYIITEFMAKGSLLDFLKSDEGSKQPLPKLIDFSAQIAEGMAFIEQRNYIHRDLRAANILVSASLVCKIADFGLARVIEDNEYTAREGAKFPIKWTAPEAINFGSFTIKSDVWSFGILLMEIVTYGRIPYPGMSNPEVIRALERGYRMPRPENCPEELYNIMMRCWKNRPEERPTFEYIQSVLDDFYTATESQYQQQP
Insulin receptor-related protein (Homo sapiens), sequence (P14616 27-742 limits assumed): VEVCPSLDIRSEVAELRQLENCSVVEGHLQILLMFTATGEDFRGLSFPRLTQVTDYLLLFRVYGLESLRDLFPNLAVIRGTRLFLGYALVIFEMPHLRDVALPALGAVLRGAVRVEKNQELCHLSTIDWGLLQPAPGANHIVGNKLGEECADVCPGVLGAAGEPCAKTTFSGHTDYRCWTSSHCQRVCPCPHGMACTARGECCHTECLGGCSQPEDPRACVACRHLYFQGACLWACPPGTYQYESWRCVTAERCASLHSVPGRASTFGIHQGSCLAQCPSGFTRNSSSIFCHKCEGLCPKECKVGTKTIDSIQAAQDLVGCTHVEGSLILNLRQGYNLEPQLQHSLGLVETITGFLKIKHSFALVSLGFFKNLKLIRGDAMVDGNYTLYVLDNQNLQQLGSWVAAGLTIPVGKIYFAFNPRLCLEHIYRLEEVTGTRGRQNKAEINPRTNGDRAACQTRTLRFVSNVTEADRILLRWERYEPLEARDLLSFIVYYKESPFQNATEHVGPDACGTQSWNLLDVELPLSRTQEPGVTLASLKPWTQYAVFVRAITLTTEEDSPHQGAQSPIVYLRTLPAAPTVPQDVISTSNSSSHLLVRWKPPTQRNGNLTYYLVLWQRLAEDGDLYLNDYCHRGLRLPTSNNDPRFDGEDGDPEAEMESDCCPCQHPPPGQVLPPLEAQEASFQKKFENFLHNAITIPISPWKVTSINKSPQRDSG
Insulin receptor-related protein (Homo sapiens), sequence (P14616 747-1297 limits assumed): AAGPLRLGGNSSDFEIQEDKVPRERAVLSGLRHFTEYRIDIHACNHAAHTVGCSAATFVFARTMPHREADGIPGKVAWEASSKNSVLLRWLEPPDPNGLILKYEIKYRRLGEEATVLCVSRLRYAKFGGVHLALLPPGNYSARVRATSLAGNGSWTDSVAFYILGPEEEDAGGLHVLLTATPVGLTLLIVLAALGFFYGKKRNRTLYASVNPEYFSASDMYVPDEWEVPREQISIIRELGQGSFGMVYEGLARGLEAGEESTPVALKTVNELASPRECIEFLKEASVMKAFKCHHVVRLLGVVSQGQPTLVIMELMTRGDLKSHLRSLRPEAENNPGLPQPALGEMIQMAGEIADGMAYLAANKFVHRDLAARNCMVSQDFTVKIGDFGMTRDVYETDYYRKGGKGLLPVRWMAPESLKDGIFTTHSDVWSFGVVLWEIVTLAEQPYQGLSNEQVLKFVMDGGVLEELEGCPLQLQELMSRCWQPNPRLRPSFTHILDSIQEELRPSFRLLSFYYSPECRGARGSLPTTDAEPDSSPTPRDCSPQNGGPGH
Tyrosine-protein kinase Fyn (Homo sapiens), sequence (P06241 2-537 limits assumed): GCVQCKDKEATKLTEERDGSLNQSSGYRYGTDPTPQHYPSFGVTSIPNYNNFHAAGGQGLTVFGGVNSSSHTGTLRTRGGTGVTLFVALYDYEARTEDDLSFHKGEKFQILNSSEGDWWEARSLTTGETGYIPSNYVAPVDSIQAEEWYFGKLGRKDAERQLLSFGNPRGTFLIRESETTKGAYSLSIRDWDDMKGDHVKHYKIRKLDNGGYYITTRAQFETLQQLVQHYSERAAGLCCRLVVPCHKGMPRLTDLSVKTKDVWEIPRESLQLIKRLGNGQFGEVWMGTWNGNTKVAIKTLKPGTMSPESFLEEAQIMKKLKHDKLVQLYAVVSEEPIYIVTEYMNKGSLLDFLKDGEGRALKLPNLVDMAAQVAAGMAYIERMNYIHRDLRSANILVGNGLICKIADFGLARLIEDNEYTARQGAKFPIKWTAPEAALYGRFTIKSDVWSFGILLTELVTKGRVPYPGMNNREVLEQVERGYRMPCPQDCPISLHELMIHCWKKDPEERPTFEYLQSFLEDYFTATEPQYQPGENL

Turning to `Cc1cccc(Nc2ncc(-c3ccccc3)o2)c1`, the inhibition amounted to 8.62% in assay [1]; 4.6% in assay [2]; 10.2% in assay [3]; 4.44% in assay [4]; 1.6% in [5]; 3.27% in assay [6]. Further, the inhibition in assay [7] worked out at 2.89%; in assay [8], 2.57%; in assay [9] it was 1.2%; in assay [10] it was 2.38%; in [11], 3.08%; in assay [12] it was 2.19%. For the same compound, the inhibition was 0.42% in assay [13]; 2% in assay [14]; 2.63% in [15]; -0.81% in [16]; -0.44% in assay [17]; 4.96% in assay [18]. Also, the inhibition in assay [19] was 21.3%; in assay [20], 38.5%.
Regarding `c1ccc(-c2nc3n(c2-c2ccc4c(c2)OCO4)CCC3)nc1`, the inhibition in assay [1] was determined as 2.79%; in [2] it was 2.86%; in assay [3], 0.81%; in assay [4], 9.41%; in assay [5], 8.89%; in [6], 4.57%. In addition, the inhibition was 3.26% in assay [7]; 0.08% in [8]; 1.11% in [9]; 0.42% in [10]; 0.24% in [11]; -2.35% in assay [12]. In addition, the inhibition is 4.78% in assay [13]; 1.27% in [14]; -1.02% in assay [15]; -0.19% in assay [16]; -0.04% in [17]; 3.58% in assay [18]. In addition, the inhibition in [19] amounted to 11.7%; in [20], 1.86%.
Turning to `COc1cc(N2CCN(C(C)C)CC2)ccc1Nc1nc(Nc2ccc(F)cc2C(N)=O)c2cc[nH]c2n1`, the inhibition in assay [1] came out at 9.69%; in [2], 3.05%; in assay [3] it was 7.94%; in assay [4], 101%; in assay [5], 101%; in assay [6], 103%. Besides, the inhibition in assay [7] is 102%; in [8], 76.1%; in [9] it was 96.7%; in [10], 2.65%; in assay [11], 5.47%; in assay [12], 3.68%. Also, the inhibition came out at 2.03% in [13]; 2.05% in [14]; 2.59% in assay [15]; 0.12% in [16]; 11.6% in assay [17]; 4.96% in assay [18]. For the same compound, the inhibition is 15.3% in assay [19] and -0.57% in assay [20].
For the compound `CCn1c(-c2nonc2N)nc2cnc(Oc3cccc(NC(=O)c4ccc(N(C)C)cc4)c3)cc21`, the inhibition in assay [1] is 1.97%; in assay [2], 4.12%; in assay [3], 4.03%; in assay [4] it was -0.26%; in assay [5], 0.33%; in assay [6] it was 2.97%. The inhibition is 3.14% in assay [7]; -0.46% in assay [8]; 0.53% in [9]; 0.98% in assay [10]; 0.86% in assay [11]; 0.78% in assay [12]. Moreover, the inhibition was 2.7% in assay [13]; 0.7% in assay [14]; 0.27% in [15]; -0.01% in assay [16]; -1.1% in assay [17]; 2.18% in [18]. For the same compound, the inhibition in [19] amounted to 8.86%; in [20], 0.97%.
Take `COc1ccc(-c2cc(-c3c[nH]nc3-c3ccccn3)ccn2)cc1`: the inhibition in [1] is 3.5%; in assay [2] it was 4.81%; in [3], 10.3%; in assay [4] it was 3.75%; in assay [5] it was 3.01%; in assay [6], 4.5%. Also, the inhibition in [7] amounted to 3.43%; in assay [8] it was 3.63%; in [9], 3.15%; in [10] it was 1.28%; in assay [11], 2.05%; in assay [12] it was 4.74%. The inhibition is 7.4% in assay [13]; 1.59% in assay [14]; 4.19% in [15]; -1.18% in assay [16]; -0.62% in [17]; 12.7% in assay [18]. The results for the inhibition in assay [19] and in assay [20] were 48% and 5.05%, respectively.
In the case of `CN1CCC(n2cnc(-c3ccc(F)cc3)c2-c2ccnc(Nc3ccccc3)n2)CC1`, the inhibition is 8.11% in [1]; 4.85% in assay [2]; 11.1% in assay [3]; 1.01% in assay [4]; 1.68% in assay [5]; 1.5% in [6]. Besides, the inhibition in assay [7] was found to be 0.39%; in [8], 0.31%; in assay [9] it was 2.49%; in [10], 0.83%; in assay [11] it was 1.68%; in assay [12], 1.51%. Also, the inhibition was 8.4% in [13]; 0.27% in assay [14]; 0.26% in [15]; -0.54% in [16]; 1.46% in [17]; 4.35% in [18]. Besides, the figures for the inhibition in assay [19] and in assay [20] were 12.4% and 2.33%, respectively.

The values are drawn from ChEMBL document CHEMBL1961873, “Compounds: GSK PKIS; Assays: Nanosyn kinase panel” (2012).
